From PubChem BioAssay (NCI)
About 83,000 compounds went through this panel and 20% of them were active in at least one assay; those are over-represented in the sample as a whole.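 Growth was measured after 48 h exposure to one concentration of compound in 96-well plates. Values under 10 count as active.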 Calls of active or inactive are those of the source.

system: HL-60(TB) leukemia; test: NCI-60 one-dose screen, 48 h (100 = growth as untreated, 0 = no growth, -100 = all killed); details: 10 µM unless noted

Q: With `Cc1ccc([C@H]2c3[nH]c4ccccc4c3C[C@H]3C(=O)N(CCCCCCC(=O)NO)CC(=O)N23)s1` as the compound, how does the growth read?
A: 50.1% (inactive)

Q: `Clc1ccc(-c2nc3ccc(/C(=N\N=C\c4ccccc4)c4ccccc4)cc3[nH]2)cc1` was tested. Which growth did it give?
A: 73.3% (inactive)

Q: Which growth does the source give for `Cn1ccnc1C(=O)/C=C/c1ccc(CNC(=O)c2ccc(Cl)cc2)cc1` here?
A: -25.5% (active)

Q: With `CCOC(=O)c1c(Nc2ccccc2)nn2c(-c3ccccc3)ccnc12` as the compound, how does the growth read?
A: 80.7% (inactive)
